Test results reported in PubChem BioAssay (NCATS).
Records with an inconclusive call do not appear. Unmarked numbers belong to inactive results. Calls of active or inactive are those of the source. Calls come from the whole dose curve; as a rule, active = well fitted curve in the direction sought with a large enough effect; inconclusive = small, poorly fitted or top-dose-only effect, or another doubt; inactive = no such curve, though single readings can be large; an effect the other way counts as inactive or inconclusive.

Each compound was assayed against Rap guanine nucleotide exchange factor 4 (Homo sapiens) (UniProt Q8WZA2) (assay: Confirmatory qHTS for antagonist of cAMP-regulated guanine nucleotide exchange factor 4 (EPAC2) (AID 1645885; note: nearly all actives have a fitted effect of over 25% in size; note: potency is the fitted concentration of half-maximal effect; for activity change, negative = inhibition: % is set by controls: 0 for no effect and ±100 for the full control effect)). Details: EPAC2 Rap1B-BODIPY-GDP exchange fluorescence, biochemical; series mostly up to 12.7 µM; activity change, negative = inhibition: at the top concentration.
Chain of Rap guanine nucleotide exchange factor 4 (Homo sapiens) (Q8WZA2 whole entry, looked up): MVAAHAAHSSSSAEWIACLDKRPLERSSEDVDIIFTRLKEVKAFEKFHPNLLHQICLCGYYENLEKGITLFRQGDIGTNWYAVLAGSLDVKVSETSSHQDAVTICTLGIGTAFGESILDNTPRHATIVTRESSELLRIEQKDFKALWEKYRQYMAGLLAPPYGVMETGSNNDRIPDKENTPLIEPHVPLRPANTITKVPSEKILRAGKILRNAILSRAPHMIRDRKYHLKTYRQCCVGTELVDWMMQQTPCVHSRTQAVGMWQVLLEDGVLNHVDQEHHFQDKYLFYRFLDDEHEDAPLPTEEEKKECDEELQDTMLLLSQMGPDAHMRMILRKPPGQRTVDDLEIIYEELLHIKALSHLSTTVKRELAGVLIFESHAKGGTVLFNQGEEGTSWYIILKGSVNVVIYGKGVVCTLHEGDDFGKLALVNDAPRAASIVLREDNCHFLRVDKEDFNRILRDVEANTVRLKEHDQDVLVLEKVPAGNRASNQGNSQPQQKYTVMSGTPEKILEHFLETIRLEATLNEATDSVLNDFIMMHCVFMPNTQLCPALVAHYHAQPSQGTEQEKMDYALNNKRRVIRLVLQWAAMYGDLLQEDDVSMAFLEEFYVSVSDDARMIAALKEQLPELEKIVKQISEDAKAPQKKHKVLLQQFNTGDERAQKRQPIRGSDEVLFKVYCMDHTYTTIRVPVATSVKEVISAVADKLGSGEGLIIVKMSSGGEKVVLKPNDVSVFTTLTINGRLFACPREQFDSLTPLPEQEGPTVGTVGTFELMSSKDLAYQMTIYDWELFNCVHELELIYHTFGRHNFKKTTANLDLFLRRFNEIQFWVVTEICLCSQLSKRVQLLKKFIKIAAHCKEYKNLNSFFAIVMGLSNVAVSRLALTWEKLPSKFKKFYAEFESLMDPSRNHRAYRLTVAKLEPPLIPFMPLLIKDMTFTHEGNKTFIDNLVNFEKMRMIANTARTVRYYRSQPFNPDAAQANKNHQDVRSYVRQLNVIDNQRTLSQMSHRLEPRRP
`CSc1cccc(N2CC(C(=O)Nc3cccc(S(=O)(=O)N4CCCC4)c3)CC2=O)c1` (stereo unspecified) was tested, and the “activity change, negative = inhibition” value was -15.5%. `NC(=O)c1c(NC(=O)CSc2nnc(-c3ccco3)n2N)sc2c1CCCC2` was tested, and the “outcome” value was “inactive”. `Cc1ccc(C)n1-c1nn(S(=O)(=O)c2ccccc2)c2cccc(F)c12` was tested, and the Potency was 13.5 µM (active). `COc1ccc(SC[C@H](C)CN2CC[C@H](C(C)(C)C)CCC2=O)cc1` was tested, and the Potency was 35 µM (active). For `NS(=O)(=O)c1ccc2c(c1)C1C=CCC1C(C1CC=CCC1)N2` (stereo unspecified), the “activity change, negative = inhibition” value was 1.11%.

What follows are compounds tested against Rap guanine nucleotide exchange factor 3 (Homo sapiens) (UniProt O95398) (assay: Counterscreen qHTS for antagonist of cAMP-regulated guanine nucleotide exchange factor 3 (EPAC1) (AID 1645888;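 note: fluorescence loss as bound BODIPY-GDP is released from Rap1B; % of control where 0% means no effect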)). Details: Rap1B-BODIPY-GDP nucleotide exchange, fluorescence; series mostly up to 154 µM; activity change, negative = inhibition: at the top concentration.
Chain of Rap guanine nucleotide exchange factor 3 (Homo sapiens) (O95398 whole entry, looked up): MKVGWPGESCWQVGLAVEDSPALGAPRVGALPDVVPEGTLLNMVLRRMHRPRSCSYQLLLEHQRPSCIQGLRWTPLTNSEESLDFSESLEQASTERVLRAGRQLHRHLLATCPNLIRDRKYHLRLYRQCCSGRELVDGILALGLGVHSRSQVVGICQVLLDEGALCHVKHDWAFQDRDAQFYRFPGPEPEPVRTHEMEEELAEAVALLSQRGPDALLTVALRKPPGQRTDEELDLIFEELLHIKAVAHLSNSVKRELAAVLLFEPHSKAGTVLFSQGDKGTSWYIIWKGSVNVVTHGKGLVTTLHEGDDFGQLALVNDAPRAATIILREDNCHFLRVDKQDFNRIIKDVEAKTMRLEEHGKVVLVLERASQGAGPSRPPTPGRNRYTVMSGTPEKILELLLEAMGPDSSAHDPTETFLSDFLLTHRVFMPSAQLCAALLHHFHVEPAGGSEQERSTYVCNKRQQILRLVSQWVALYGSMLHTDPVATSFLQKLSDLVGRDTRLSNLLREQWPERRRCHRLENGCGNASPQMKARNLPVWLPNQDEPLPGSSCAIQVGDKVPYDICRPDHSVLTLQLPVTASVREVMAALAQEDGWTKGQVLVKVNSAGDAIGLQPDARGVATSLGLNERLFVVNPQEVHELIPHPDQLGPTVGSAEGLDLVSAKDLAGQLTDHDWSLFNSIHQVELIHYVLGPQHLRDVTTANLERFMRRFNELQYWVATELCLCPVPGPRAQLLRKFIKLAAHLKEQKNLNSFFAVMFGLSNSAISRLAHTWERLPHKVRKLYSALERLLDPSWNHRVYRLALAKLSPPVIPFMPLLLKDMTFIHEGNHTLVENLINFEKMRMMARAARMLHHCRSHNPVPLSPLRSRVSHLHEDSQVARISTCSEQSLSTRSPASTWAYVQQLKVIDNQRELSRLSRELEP
Outline: (§1)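 Measured: fluorescence of BODIPY-GDP bound to Rap1B, which falls as exchange proceeds. Conditions include 50 uM competing GDP, 5 and 30 min reads, and a later cAMP challenge for antagonist detection.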
With `CCCCn1nnnc1C(c1cc2ccccc2o1)N1CCCCC1` (stereo unspecified) the “activity change, negative = inhibition” value was -8.42%. With `CN1c2ccccc2C(C)(C)C12C=Nc1c(cc(N3CCOCC3)c3ccccc13)O2` (stereo unspecified) the “activity change, negative = inhibition” value was 34.1%. In the case of `COc1cc2c3nnc(-c4ccc(F)cc4)c-3cn(Cc3cccc(C)c3)c2cc1OC`, the “activity change, negative = inhibition” value is reported as 49.7%. In the case of `O=C(O)c1ccc(COc2ccccc2/C=C2/NC(=O)N(c3cccc(Cl)c3)C2=O)cc1`, the “activity change, negative = inhibition” value is reported as 5.8%. In the case of `CCOCCCNc1nc2c(C)cccn2c(=O)c1/C=C1\SC(=S)N(CC(C)C)C1=O`, the “activity change, negative = inhibition” value is reported as 16.9%. With `CCOc1ccc(S(=O)(=O)Nc2cc(SCC(=O)O)c(O)c3ccccc23)cc1` the “activity change, negative = inhibition” value was 23.7%. `CN1CC=C2C(C#N)=C(N)C(C#N)(C#N)[C@H](c3cccc(Cl)c3)C2C1` (stereo partly specified) was tested, and the “activity change, negative = inhibition” value was 33.9%. For `O=[N+]([O-])c1c(Nc2ccccn2)cc(Cl)c2nonc12`, the “activity change, negative = inhibition” value was 13%. In the case of `C[n+]1ccc(/C=C/c2c[nH]c3ccccc23)cc1`, the “activity change, negative = inhibition” value is reported as 174%. For `O=[N+]([O-])/C=C/c1cn(Cc2ccc(Cl)cc2)c2ccccc12`, the “activity change, negative = inhibition” value was 5.79%. With `COc1cccc(Nc2nnc(-c3cc4ccc(O)cc4oc3=O)s2)c1` the “activity change, negative = inhibition” value was 129%. In the case of `Fc1ccc(Nc2cncc(-c3ccsc3)c2)cc1Cl`, the “activity change, negative = inhibition” value is reported as 3.53%.

Each compound was assayed against Rap guanine nucleotide exchange factor 3 (Homo sapiens) (UniProt O95398) (assay: Counterscreen qHTS for agonist of cAMP-regulated guanine nucleotide exchange factor 3 (EPAC1) (AID 1645889; note: nearly all actives have a fitted effect of over 40% in size; note: potency is the fitted concentration of half-maximal effect; for activation: % of control where 0% means no effect)). Details: EPAC1 Rap1B-BODIPY-GDP exchange, fluorescence; series mostly up to 154 µM; activation: at the top concentration.
Outline: as §1
With `CC1CCN(C2(O)C(=O)Nc3ccc(Br)cc32)CC1` (stereo unspecified) the “activation” value was -4.09%. For `COc1cc2c3nnc(-c4ccc(F)cc4)c-3cn(Cc3cccc(C)c3)c2cc1OC`, the “activation” value was -83.4%. For `CCOc1ccc(S(=O)(=O)Nc2cc(SCC(=O)O)c(O)c3ccccc23)cc1`, the Potency was 56.2 µM (active). In the case of `C[n+]1ccc(/C=C/c2c[nH]c3ccccc23)cc1`, the Potency is reported as 35.5 µM (active).
